Most compounds without a hit are left out; they make up all but 9.9% or so of the library.
SW480 rerep: A quantitative high throughput screen for small molecules that induce DNA re-replication in SW480 colon adenocarcinoma cells; SW480 DNA re-replication, Hoechst DNA content imaging, 48 h; Potency, µM (highest dose often 46.1 µM), for the others: at the top dose re-replication activation, actives largely listed as activators; 1.8% of 340,000 active; AID 624297, 2012; further: potency means the concentration at half of the fitted maximal effect; % of control where 0% means no effect; nearly all actives have a fitted effect of over 55% in size
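Cells (250 per well) received 23 nL compound or DMSO by pin tool and were kept 48 hr at 37 C, 5% CO2. Nuclei were then stained with Hoechst for 40 min and scanned for DNA content.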
KB-3-1 cytotox: qHTS assay for MDR1-selective chemotherapeutics: Primary screen using the parental adenocarcinoma cell KB-3-1; KB-3-1 viability, CellTiter-Glo ATP luminescence, 72 h; Potency, µM (doses to about 46.1 µM), hits mostly cytotoxic; 1.4% of 400,000 active; further: potency means the concentration at half of the fitted maximal effect; on the % scale 0 is the no-effect control and ±100 the full control effect; nearly all actives have a fitted effect of over 60% in size
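Cells are dispensed, compounds pinned in, plates held at 37 °C for 72 h, then CellTiter-Glo is added and luminescence read after 10 minutes. Cell line: parental KB-3-1 in phenol-red-free DMEM, 10% FBS.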
IL1B secr inh: qHTS for Inhibitors of Inflammasome Signaling: IL-1-beta AlphaLISA Primary Screen; THP-1 LPS/ATP IL-1B secretion, AlphaLISA, 16 h; stronger effect = lower value; activity change, % at 57.5 µM; 4.7% of 360,000 active; in the data active means activity change below about -50%; inconclusive means mostly about -30% to -49%; further: on the % scale 0 is the no-effect control and ±100 the full control effect
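THP-1 cells pretreated 1 hr with compounds (up to 57.5 uM final), then stimulated with LPS (250 ng/mL final) plus ATP (1.25 mM final); secreted IL-1B measured by AlphaLISA after 16 hr, decreased signal indicating inhibition.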
KB-V1 MDR tox: qHTS assay for MDR1-selective chemotherapeutics: Primary screen using the drug-selected MDR subline cells KB-V1. KB-V1 MDR cells viability, CellTiter-Glo, 72 h. Potency, µM (top dose mostly 46.1 µM), actives largely listed as cytotoxic. 3.4% of 400,000 active; further: potency means the concentration at half of the fitted maximal effect; on the % scale 0 is the no-effect control and ±100 the full control effect; nearly all actives have a fitted effect of over 60% in size
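Compound-treated KB-V1 multidrug-resistant cells, 72 h, 37 degrees C; viability by CellTiter-Glo. Fitted qHTS curves give the values.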
MCF10A rerep: A quantitative high throughput screen for small molecules that induce DNA re-replication in MCF 10a normal breast cells. 2.9% of 350,000 active. MCF 10A DNA re-replication, Hoechst nuclear intensity, 48 h. AID 624296, 2012. Potency, µM (doses to about 46.1 µM), for inactives: at the highest dose activity, positive = re-replication, actives largely listed as activators; further: potency means the concentration at half of the fitted maximal effect; % of control where 0% means no effect; nearly all actives have a fitted effect of over 50% in size
* = called active by the depositor. Unless noted, the call rests on the fitted dose curve; in most records, active means well fitted curve in the direction sought with a large enough effect; inconclusive means small, poorly fitted or top-dose-only effect, or another doubt; inactive means no such curve, though single readings can be large; an effect the other way counts as inactive or inconclusive.

How did COc1cccc(C(=O)C2CN(C)CC2c2ccc(Cl)cc2)c1 (stereo not given) do in these assays?
SW480 rerep: -1.5%; KB-3-1 cytotox: inconclusive; IL1B secr inh: -58.9*; KB-V1 MDR tox: inconclusive; MCF10A rerep: 7.2%

What do the screens show for `Cc1oc(-c2ccccc2)nc1CN1C(=O)CN=C(c2ccccc2)c2ccccc21`?
SW480 rerep: 3.9%; KB-3-1 cytotox: inactive; IL1B secr inh: -13.7; KB-V1 MDR tox: inconclusive; MCF10A rerep: 9.4%

What do the screens show for `COc1ccc(CCNC(=O)COC(=O)Cc2ccccc2)cc1`?
SW480 rerep: -27.6%; KB-3-1 cytotox: inactive; IL1B secr inh: 0.0; KB-V1 MDR tox: inactive; MCF10A rerep: 2.0%

What do the screens show for `Cc1[nH]c2ccccc2c1C(=O)CN1CC=C(c2ccccc2)CC1`?
SW480 rerep: inconclusive; KB-3-1 cytotox: inconclusive; IL1B secr inh: -10.0; KB-V1 MDR tox: inactive; MCF10A rerep: 18.4µM*

Results for CCCCCCCCCC(=O)O[C@H]1CC[C@H]2[C@@H]3CCC4=CC(=O)CC[C@]4(C)[C@H]3CC[C@]12C ?
SW480 rerep: -5.6%; MCF10A rerep: inconclusive

Results for CCN(CC)c1ccc(CN2CC=C(c3ccc(F)cc3)CC2)cc1 ?
SW480 rerep: -3.9%; KB-3-1 cytotox: inactive; IL1B secr inh: 0.0; KB-V1 MDR tox: inactive; MCF10A rerep: inconclusive

Results for CCn1nc(-c2ccccc2)nc2c(=O)n(C)c(=O)nc1-2 ?
SW480 rerep: inconclusive; KB-3-1 cytotox: 5.17µM*; IL1B secr inh: -114.3*; KB-V1 MDR tox: inactive; MCF10A rerep: 1.46µM*

Results for Clc1ccc(C(OCCN2CCCCC2)c2ccccc2)cc1 (stereo not given) ?
SW480 rerep: 2.2%; KB-3-1 cytotox: inactive; IL1B secr inh: -51.4*; KB-V1 MDR tox: inconclusive; MCF10A rerep: -2.3%

What do the screens show for `CCC(=NCCC(c1ccccc1)c1ccccc1)c1c(O)n(C)c(=O)n(C)c1=O`?
SW480 rerep: -3.0%; KB-3-1 cytotox: inconclusive; IL1B secr inh: 15.3; KB-V1 MDR tox: inconclusive; MCF10A rerep: 8.2µM*

How did COc1ccc(CC2C(=O)NC(C)C(=O)N(C)C3C(=O)N(C)C(Cc4ccc(O)c(c4)Oc4ccc(cc4)C3O)C(=O)NC(C)C(=O)NC(C)C(=O)N2C)cc1 (stereo not given) do in these assays?
SW480 rerep: inconclusive; KB-3-1 cytotox: 0.164µM*; IL1B secr inh: -100.8*; KB-V1 MDR tox: inactive; MCF10A rerep: 0.259µM*

How did CC(C)c1oc(=O)cc2c1[C@@H](O)[C@H]1OC(=O)[C@@]3(C)C[C@@H](O)[C@@H](O)[C@@]2(C)C13 (stereo not given in full) do in these assays?
SW480 rerep: inconclusive; KB-3-1 cytotox: 8.2µM*; IL1B secr inh: -7.9; KB-V1 MDR tox: inactive; MCF10A rerep: 5.17µM*

What do the screens show for `O=C1CN=C(c2ccccc2)c2cc(Cl)ccc2N1Cc1ccc(Cl)cc1`?
KB-3-1 cytotox: inconclusive; KB-V1 MDR tox: 14.6µM*

What do the screens show for `CN1CCN(c2ccc([N+](=O)[O-])c3no[n+]([O-])c23)CC1`?
SW480 rerep: inconclusive; KB-3-1 cytotox: inconclusive; IL1B secr inh: -100.5*; KB-V1 MDR tox: inconclusive; MCF10A rerep: 2.31µM*

What do the screens show for `COc1cccc(-n2c(-c3ccoc3)nc3ccccc3c2=O)c1`?
SW480 rerep: 8.2%; KB-3-1 cytotox: inactive; IL1B secr inh: 2.5; KB-V1 MDR tox: 14.6µM*; MCF10A rerep: 9.8%

Results for CCC1C(C)=NN=C(c2ccc(OC)c(OC)c2)c2cc(OC)c(OC)cc21 (stereo not given) ?
SW480 rerep: 0.9%; MCF10A rerep: 11.4%

What do the screens show for `CCCCn1c(=O)c(C(=O)Nc2ccccc2S(N)(=O)=O)c(O)c2ccccc21`?
SW480 rerep: 15.3%; KB-3-1 cytotox: inactive; IL1B secr inh: -10.8; KB-V1 MDR tox: 16.4µM*; MCF10A rerep: inconclusive

What do the screens show for `CC(N)C(=O)NC1C2C(=C(O)CC(O)C2O)C(=O)OC1(C)C(Cl)Cl` (stereo not given)?
SW480 rerep: inconclusive; KB-3-1 cytotox: 2.06µM*; IL1B secr inh: -100.2*; KB-V1 MDR tox: 18.4µM*; MCF10A rerep: inconclusive

What do the screens show for `CN1C(=O)C(=Cc2ccccc2OCc2ccc(Cl)cc2)C(=O)N(C)C1=O`?
SW480 rerep: -2.7%; KB-3-1 cytotox: inactive; IL1B secr inh: -6.3; KB-V1 MDR tox: inactive; MCF10A rerep: -0.1%

Screens deposited in PubChem BioAssay by National Center for Advancing Translational Sciences (NCATS).
